# Screens: PubChem, National Center for Advancing Translational Sciences (NCATS)
# KB-V1 MDR tox: KB-V1 MDR subline cytotoxicity; 400,000 tested, 3.4% active; Potency, µM (top dose mostly 46.1 µM), hits mostly cytotoxic; KB-V1 MDR cells viability, CellTiter-Glo, 72 h; note: % is set by controls: 0 for no effect and ±100 for the full control effect; nearly all actives have a fitted effect of over 60% in size
#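 qHTS viability screen in drug-selected KB-V1 MDR cells: 72 h compound treatment at 37 degrees C, ATP luminescence end point.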
# HT1080 IDH1KD tx: kills HT-1080 cells with IDH1 knockdown; HT-1080 IDH1 knockdown viability, ATP luminescence, 48 h; Potency, µM (titrated, usually from 46.1 µM), inactives show top-dose activity, negative = toxicity, most hits filed as cytotoxic; 360,000 tested, 2% active; AID 686971;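 note: 0% = DMSO wells and -100% = cell-free medium wells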
#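 Viability of IDH1-knockdown HT-1080 fibrosarcoma cells was assessed by CellTiter-Glo after 48 h at 37 °C with titrated compound; concentration-effect curves were classified by fit quality and response size.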
# SW480 rereplic: induces DNA re-replication in SW480 colon adenocarcinoma cells | Potency, µM (doses to about 46.1 µM), without a hit: at the top dose re-replication activation, actives largely listed as activators | 340,000 tested, 1.8% active | AID 624297 | SW480 DNA re-replication, Hoechst DNA content imaging, 48 h; note: % of control where 0% means no effect; nearly all actives have a fitted effect of over 55% in size
#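 Treated cells incubate 48 hr (37 C, 5% CO2), are stained 40 min with Hoechst, and nuclear fluorescence is enumerated; a rise in nuclei with high DNA signal marks re-replication.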
# KB-3-1 cytotox: KB-3-1 parental cell cytotoxicity; Potency, µM (doses to about 46.1 µM), actives largely listed as cytotoxic; 400,000 tested, 1.4% active; KB-3-1 viability, CellTiter-Glo ATP luminescence, 72 h; note: % is set by controls: 0 for no effect and ±100 for the full control effect; nearly all actives have a fitted effect of over 60% in size
#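 Here the drug-naive KB-3-1 line serves as comparator for MDR sub-line selectivity; cells received compound titrations, 72 h at 37 °C, then CellTiter-Glo readout.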
# MCF10A rereplic: induces DNA re-replication in MCF 10a normal breast cells | AID 624296 | Potency, µM (top dose mostly 46.1 µM), for the others: at the top dose activity, positive = re-replication, actives largely listed as activators | MCF 10A DNA re-replication, Hoechst nuclear intensity, 48 h | 350,000 tested, 2.9% active; note: % of control where 0% means no effect; nearly all actives have a fitted effect of over 50% in size
# HT1080-NT tox: kills 2HG-producing HT-1080-NT fibrosarcoma cells; Potency, µM (doses to about 46.1 µM), for the others: at the highest dose activity, negative = less viability, actives largely listed as cytotoxic; AID 686970; 360,000 tested, 1.6% active; HT-1080-NT fibrosarcoma viability, CellTiter-Glo ATP luminescence, 48 h;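 note: NT is the 2HG producing partner of a matched IDH1 knockdown line; 0% = DMSO-treated cells and -100% = media-only wells without cells; nearly all actives have a fitted effect of over 55% in size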
#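 Viability of the 2HG-overproducing fibrosarcoma line after 48 hours of compound exposure at 37 degrees C was determined by luminescence with CellTiter-Glo, and concentration-effect curves were then fitted and categorized.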
# * hit, by the source's call; i = inactive; ? = inconclusive; · = no result shown; [ ] = remark or other dose. Sampled rows, rich in hits. Any-hit rate of the full collection: about 7.9%. Calls come from the whole dose curve; as a rule, active = well fitted curve in the direction sought with a large enough effect; inconclusive = small, poorly fitted or top-dose-only effect, or another doubt; inactive = no such curve, though single readings can be large; an effect the other way counts as inactive or inconclusive. Potency is the fitted concentration of half-maximal effect.
SMILES,KB-V1 MDR tox,HT1080 IDH1KD tx,SW480 rereplic,KB-3-1 cytotox,MCF10A rereplic,HT1080-NT tox
Cc1cc2c3c(c1)C(C)CC(C)(C)N3C(=O)C2=O (stereo not given),i,-11%,9%,i,3%,-5%
Cc1[nH]c2ccc(C(=O)Nc3ccc(F)cc3)cc2c1C,i,·,·,i,·,·
COc1cc(-c2ccc3ncnc(NCc4nc(C)cs4)c3c2)cc(OC)c1OC,i,·,·,i,·,·
COc1ccc(OC)c(NC(=O)c2cc(-c3cc(Cl)ccc3O)n[nH]2)c1,?,?,?,?,15µM*,-27%
CCOc1ccc(CNCCCSc2nnnn2C)cc1OC,i,·,·,i,·,·
COc1cccc(C2CC(c3cccc(NS(C)(=O)=O)c3)=NN2C(=O)c2ccccc2)c1OC (stereo not given),13µM*,-4%,?,i,13%,1%
Cc1c(C(=O)Nc2ccncc2)sc2nc(-c3ccccc3)cn12,i,-6%,0%,i,?,2%
Cn1cc(C(=O)N/N=C/C(Br)=C\c2ccccc2)ccc1=O,i,-28%,18µM*,i,?,-9%
OC(CNc1ccccc1)COc1ccc(OCC(O)CNc2ccccc2)cc1 (stereo not given),?,21µM*,?,?,?,21µM*
Cc1cccc(OCCn2c(SCC(=O)O)nc3ccccc32)c1,i,·,·,i,·,·
O=C(c1[nH]c(C(F)(F)F)nc1-c1ccccc1)N1CCN(c2ccccn2)CC1,?,23µM*,·,?,·,?
Cc1ccc(C(=O)N/C(=C\c2ccc(-c3ccccc3[N+](=O)[O-])o2)C(=O)NCCN(C)C)cc1,?,-28%,2.9µM*,i,-2%,?
CCOc1ccc(NC(=O)c2c(NC(=O)CNCCN3CCOCC3)sc3c2CCC3)cc1,i,-23%,7.3µM*,i,-7%,-4%
Cc1ccc(C)c2[nH]c(=O)c(CN(CCN3CCCC3)C(=O)Nc3ccc(F)cc3)cc12,i,?,1%,?,?,16µM*
COC(=O)c1cn(C(=O)c2ccc(C)cc2)c2ccccc12,i,-17%,7.3µM*,i,4%,-18%
CC(C)c1nnc(N2C(=O)c3oc4ccccc4c(=O)c3C2c2ccccc2F)s1 (stereo not given),i,·,·,i,·,·
CCCC[n+]1ccn(C2=C([O-])c3ccccc3C(=O)/C2=N\S(=O)(=O)c2ccc(Br)cc2)c1,i,?,-694%,i,?,?
CCNc1cc(S(=O)(=O)C(F)(F)F)ccc1N,23µM*,9%,1%,?,19%,1%
O=C(NCCSc1c(-c2ccc(Cl)cc2)[nH]c2ccccc12)c1ccc(S(=O)(=O)N2CCOCC2)cc1,i,·,·,i,·,·
CCCCN(C)CCNC(=O)c1nn(-c2ccc(OC)c(Cl)c2)c(=O)c2c1c1ccccc1n2C,i,·,·,i,·,·
CC1CCN(c2nc3ccccc3nc2C(C#N)C(=O)OC2CCCCC2)CC1 (stereo not given),i,1%,-6%,i,-2%,8%
CC(=O)N1CCc2cc(Br)cc(S(=O)(=O)N3CCN(c4cccc(C)c4)C(C)C3)c21 (stereo not given),i,·,·,i,·,·
CCOC(=O)c1c(C)[nH]c(C)c1S(=O)(=O)N1CCC(C(=O)N2CCN(c3cc(C)ccc3C)CC2)CC1,i,·,·,16µM*,·,·
CC(=O)c1cccc(S(=O)(=O)Nc2ccccc2N2CCOCC2)c1,i,1%,-10%,i,-1%,0%
O=C(NNC(=O)c1cccnc1SCc1cccc([N+](=O)[O-])c1)c1cccnc1,?,-11%,-7%,i,1%,-3%
SMILES,KB-V1 MDR tox,HT1080 IDH1KD tx,SW480 rereplic,KB-3-1 cytotox,MCF10A rereplic,HT1080-NT tox
Cc1ccc(N(CC(O)CON=C2c3ccccc3-c3ccccc32)S(C)(=O)=O)cc1 (stereo not given),23µM*,?,14%,i,5%,?
Cc1cccc(-n2cc(CN3CCN(c4ccccn4)CC3)c(-c3cccc(F)c3)n2)c1,i,-5%,-2%,?,15%,0%
Cc1cccc(-c2nsc(SCC(=O)NCc3ccc4c(c3)OCO4)n2)c1,i,0%,-2%,i,0%,-11%
O=C1CC(N(CCc2ccccc2)C(=S)Nc2ccccc2)C(=O)N1c1ccccc1 (stereo not given),16µM*,?,?,i,?,?
O=C(COC(=O)C1CC2C=CC1C2)Nc1ccc([N+](=O)[O-])cc1 (stereo not given),i,-15%,29%,i,2%,-17%
CCOC(=O)c1c(CSc2ccccc2)oc2ccc(O)cc12,i,-15%,0%,i,18µM*,-19%
CCOC(=O)C1=C(N)Oc2cc(O)ccc2C1c1cccc(Cl)c1 (stereo not given),?,7.3µM*,?,?,5.8µM*,9.2µM*
CCOc1ccc(CCNC(=O)C2CCCN(S(=O)(=O)N(C)c3ccc(F)cc3)C2)cc1 (stereo not given),i,·,·,i,·,·
COc1ccc(NC(=O)C(c2ccc(OC)cc2)n2c(=O)c(-c3ccco3)nc3ccccc32)cc1 (stereo not given),?,-22%,·,i,·,-14%
COc1ccc(-c2nc3ccccn3c2NC2CCCCC2)cc1SC1CCCCC1,i,?,?,?,12µM*,?
COc1ccc(C(=O)NCCS(=O)(=O)N2CCc3ccccc3C2)cc1,i,1%,-1%,i,3%,0%
Cc1nn(CC(=O)N2c3ccccc3NC(=O)C2(C)C)c(C)c1[N+](=O)[O-],i,-5%,22%,i,?,-3%
O=C(c1[nH]c(C(F)(F)F)nc1-c1ccccc1)N1CCN(C(=O)C2CCCO2)CC1 (stereo not given),i,29%,·,i,·,20%
COc1ccc(C2c3ccc4ccccc4c3Oc3ncn(CCN4CCOCC4)c(=N)c32)cc1 (stereo not given),?,?,23µM*,?,2%,?
O=C(NCc1ccco1)C1CCCN(c2nnc(-n3cccc3)s2)C1 (stereo not given),i,?,22%,i,16%,2.6µM*
COc1ccc2nc(NC(=O)c3ccoc3C)sc2c1,7.3µM*,11µM*,13%,i,?,10µM*
CCC(=O)N1CCc2cc(S(=O)(=O)NC(CC(C)C)C(=O)N3CCc4ccccc43)ccc21 (stereo not given),13µM*,2%,?,i,7%,-16%
COc1ccc(/C=C2\C(=O)c3ccccc3OC2c2ccccc2)cc1 (stereo not given),7.3µM*,?,?,?,10µM*,?
